This is an account of results in PubChem BioAssay AID2073 (Sanford-Burnham Center for Chemical Genomics, 2009).

This test deals with Voltage-dependent N-type calcium channel subunit alpha-1B (Homo sapiens) (UniProt Q00975). Briefly: inhibitors of Mint1-CaV2.2 protein interaction, biochemical, HTRF (AID 2073). Particulars: at 20 µM, stronger effect = higher value. (In general: TR-FRET usually uses a lanthanide donor and a delayed reading to cut background.)
Where [1] appears, read: measured here: average of repeat tests.

Structures are written as SMILES. Several values for one entry are separate records, joined by “and”; a condition that tells them apart may be missing. Equal entries are not always repeated. The campaign covered roughly 290,000 compounds. About 570 (0.2%) were called active. Roughly 1% stayed inconclusive and do not appear here. This is one part of a sample in which actives are shown more often than they occur. Cut-off read from the data, not from the text of the source: active = inhibition mostly above about 51% (no sharp cut-off); inconclusive = no clear call, values can overlap the other calls; inactive = mostly below about 53%.

Voltage-dependent N-type calcium channel subunit alpha-1B (Homo sapiens), sequence (Q00975 whole entry, looked up): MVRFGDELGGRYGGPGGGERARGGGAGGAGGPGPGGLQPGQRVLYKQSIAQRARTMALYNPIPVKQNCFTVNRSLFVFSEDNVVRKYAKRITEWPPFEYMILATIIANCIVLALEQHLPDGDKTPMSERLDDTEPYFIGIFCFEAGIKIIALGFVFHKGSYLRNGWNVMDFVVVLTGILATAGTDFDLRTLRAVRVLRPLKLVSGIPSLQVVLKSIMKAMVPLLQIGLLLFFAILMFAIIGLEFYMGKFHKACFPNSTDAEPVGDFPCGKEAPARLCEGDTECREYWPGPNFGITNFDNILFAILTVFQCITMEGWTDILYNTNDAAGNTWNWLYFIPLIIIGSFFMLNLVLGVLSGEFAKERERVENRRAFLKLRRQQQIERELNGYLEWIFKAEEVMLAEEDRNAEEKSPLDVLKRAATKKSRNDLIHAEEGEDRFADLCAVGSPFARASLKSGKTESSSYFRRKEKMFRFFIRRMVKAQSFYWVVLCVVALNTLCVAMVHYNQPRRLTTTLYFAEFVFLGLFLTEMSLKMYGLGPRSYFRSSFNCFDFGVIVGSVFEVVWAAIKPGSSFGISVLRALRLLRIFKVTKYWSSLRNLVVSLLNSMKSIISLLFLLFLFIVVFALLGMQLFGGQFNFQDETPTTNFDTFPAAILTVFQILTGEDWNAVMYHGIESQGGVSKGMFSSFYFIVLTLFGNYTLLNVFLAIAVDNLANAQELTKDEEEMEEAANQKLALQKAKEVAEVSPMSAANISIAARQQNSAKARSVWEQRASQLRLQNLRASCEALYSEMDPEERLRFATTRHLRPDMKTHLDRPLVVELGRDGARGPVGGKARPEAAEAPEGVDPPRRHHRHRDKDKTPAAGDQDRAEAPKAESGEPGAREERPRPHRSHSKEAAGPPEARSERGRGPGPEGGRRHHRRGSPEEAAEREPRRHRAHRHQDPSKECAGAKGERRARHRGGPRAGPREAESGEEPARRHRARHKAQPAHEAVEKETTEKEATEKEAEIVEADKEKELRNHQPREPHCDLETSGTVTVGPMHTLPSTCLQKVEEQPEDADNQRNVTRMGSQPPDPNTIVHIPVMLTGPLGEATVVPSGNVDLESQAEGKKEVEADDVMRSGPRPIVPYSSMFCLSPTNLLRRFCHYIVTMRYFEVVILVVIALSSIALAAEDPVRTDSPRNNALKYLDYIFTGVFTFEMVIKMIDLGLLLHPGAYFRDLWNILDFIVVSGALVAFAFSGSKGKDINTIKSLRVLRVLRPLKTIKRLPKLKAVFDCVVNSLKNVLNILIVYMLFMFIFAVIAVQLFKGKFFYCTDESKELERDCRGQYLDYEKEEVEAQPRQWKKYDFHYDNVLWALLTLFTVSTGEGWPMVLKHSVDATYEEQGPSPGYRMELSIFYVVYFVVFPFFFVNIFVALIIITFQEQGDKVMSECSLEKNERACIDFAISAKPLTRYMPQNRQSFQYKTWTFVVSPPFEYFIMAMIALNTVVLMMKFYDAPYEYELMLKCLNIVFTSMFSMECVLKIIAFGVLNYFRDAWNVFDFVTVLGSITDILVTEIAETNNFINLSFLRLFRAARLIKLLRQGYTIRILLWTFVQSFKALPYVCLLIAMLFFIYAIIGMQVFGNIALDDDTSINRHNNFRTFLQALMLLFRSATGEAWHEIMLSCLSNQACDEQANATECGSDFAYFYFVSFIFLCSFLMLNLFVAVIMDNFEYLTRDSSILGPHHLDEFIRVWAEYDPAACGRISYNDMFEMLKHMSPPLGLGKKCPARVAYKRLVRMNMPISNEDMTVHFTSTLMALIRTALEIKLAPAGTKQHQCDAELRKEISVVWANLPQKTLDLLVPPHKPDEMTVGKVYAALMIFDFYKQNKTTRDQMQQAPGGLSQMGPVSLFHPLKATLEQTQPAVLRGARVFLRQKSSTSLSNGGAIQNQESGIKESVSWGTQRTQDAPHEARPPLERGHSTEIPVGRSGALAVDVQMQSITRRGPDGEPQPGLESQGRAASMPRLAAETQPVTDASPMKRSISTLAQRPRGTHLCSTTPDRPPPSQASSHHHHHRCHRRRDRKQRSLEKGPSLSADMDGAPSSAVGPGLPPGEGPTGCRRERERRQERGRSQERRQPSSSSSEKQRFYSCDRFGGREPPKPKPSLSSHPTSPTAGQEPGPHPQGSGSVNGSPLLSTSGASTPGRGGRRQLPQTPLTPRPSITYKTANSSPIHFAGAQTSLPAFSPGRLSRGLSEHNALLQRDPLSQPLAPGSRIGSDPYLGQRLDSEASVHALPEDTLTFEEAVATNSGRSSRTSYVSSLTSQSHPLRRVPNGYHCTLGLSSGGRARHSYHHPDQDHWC

On to `O=C(CSc1nc2c(c(=O)n1-c1ccc(Cl)cc1)SCC2)NCC1CCCO1` (centres undefined), for which the inhibition (commonly the change of the read-out against control, counted positive when it falls) was -0.5% (inactive).
The same measure, in the same setting: to `N/C(Cc1cccc2ccccc12)=N\OC(=O)c1ccc(Br)o1` belongs 56.5% (active).
Still for that read-out and setting: to `CC(C)OC(=O)c1cc2c(ccn2-c2ccc(F)cc2)n1CC(=O)N1CCN(C(=O)c2ccco2)CC1` belongs 40.4% (inactive); to `Oc1ccc(Br)cc1CNc1cnc2ccccc2c1`, 13.6% (inactive).
Take `COc1ccc(OC)c(C2CC(=O)N3CN(c4ccccc4F)CSC3=C2C#N)c1` (centres undefined): the inhibition is 29.3% (inactive).
Same read-out and setting: in the case of `O=C(NNc1ccccc1)Nc1ccccc1F` it was -15.6% (inactive); in that of `COc1cc(C2Nc3cccc4cccc(c34)N2)cc(OC)c1OC(C)=O`, 77.3% (active); in that of `CCOC(=O)N1CCC(C(=O)NNC(=O)c2ccc(Cl)cc2Cl)CC1`, 6.9% (inactive).
On to `O=C1OC(c2ccc(F)cc2)=C/C1=C\c1ccc([N+](=O)[O-])o1`, for which the inhibition is 73% (active).
Still for that read-out and setting: in the case of `COCC(=O)N(Cc1nc2sc(C)c(C)c2c(=O)[nH]1)C1CCCCC1` it was 4.2% (inactive); in that of `COC(=O)c1c(NC(=O)COC(=O)c2ccc(O)cc2)sc2c1CCCCC2`, 5.8% (inactive); in that of `O=C1N/C(=C/c2ccc(N3CCOCC3)o2)C(=O)N1c1ccccc1`, 44.8% (inactive).
Regarding `Cc1nc2ccc(NC(=O)N3CCCCC3)cc2nc1C`, the inhibition is 40.3% (inactive).
On the same count and under the same terms, in the case of `CN(CCOc1ccc(Cl)cc1)Cc1cccc(S(=O)(=O)N(C)C)c1` it was -2.1% (inactive).
Regarding `Cc1ccc(NC(=S)Nc2cccc3cnccc23)cc1`, the inhibition is 21.8% (inactive).
As to `COc1ccc(CNC(=O)C(C)OC(=O)c2cccn2C)cc1` (centres undefined), the inhibition is -0.9% (inactive).
Same read-out and setting: in the case of `O=C(/C=C/Nc1ccccc1)c1ccccc1` it was -0.7% (inactive); in that of `Cc1ccc(N2C(=O)N3[C@H](c4ccc(F)cc4)[C@@H]4C(=O)N(C5CCCCC5)C(=O)[C@@H]4[C@]3(C)C2=O)cc1`, 3.5% (inactive); in that of `COc1ccc(OC)c(Nc2nc(=O)c3cccnc3s2)c1`, 81.8% (active).
For `O=S(=O)(NC1=NCCCCC1)c1ccccc1Cl`, the inhibition is 7.5% (inactive).
As for `O=C(N/N=C/c1ccc([N+](=O)[O-])o1)c1cn(-c2ccccc2)nc1-c1ccccc1`, the inhibition was 60.4% (inactive). For the same compound, the inhibition under setting [1] stood at 2.1%.
Take `O=C(CSc1nnc(SCc2ccccc2)s1)N/N=C/C=C/c1ccco1`: the inhibition is 50.1% (active).
The same measure, in the same setting: in the case of `COc1cc(C(=O)NS(=O)(=O)c2ccccc2C)ccc1Cc1cn(C)c2ccc(NC(=O)OC3CCCC3)cc12` it was 51.7% (active).
Consider `O=C(COC(=O)c1ccc(NS(=O)(=O)c2cccs2)cc1)NCC1CCCO1` (centres undefined), for which the inhibition was -3% (inactive).
Turning to `COc1cccc(NC(=O)c2ccc(-c3ccccc3[N+](=O)[O-])o2)c1`, the inhibition is 52.1% (inactive). The inhibition under setting [1] is 1.4%.
With `CC(=O)c1sc2nc(CSc3nnnn3-c3ccccc3)[nH]c(=O)c2c1C`, the inhibition is 80.6% (active).
As for `O=C1c2ccccc2C(=O)N1C/C=C/CN1C(=O)c2ccccc2C1=O`, the inhibition was 0% (inactive).
On the same count and under the same terms, in the case of `O=C(/C=C/c1ccc2c(c1)OCO2)Nc1nc(-c2ccccc2)cs1` it was 26% (inactive); in that of `O=c1[nH]c(SCc2n[nH]c(=S)n2-c2ccccc2)nc2sc3c(c12)CCC3`, 17.3% (inactive); in that of `CCOc1cccc(NC(=O)c2cccc(F)c2)c1`, 2.7% (inactive).
Same read-out and setting: in the case of `O=C(Nc1nc(-c2cccnc2)cs1)c1ccc([N+](=O)[O-])cc1` it was 19% (inactive); in that of `CN(Cc1c(C(=O)N2CCCCCCC2)nc2ccc(Cl)cn12)C1CCOC1` (centres undefined), -10% (inactive); in that of `COc1cc(Cl)c(C)cc1NC(=O)c1ccc2c(SCC(=O)O)c3c(nc2c1)CCCC3`, 53.2% (active).
Still for that read-out and setting: to `Oc1ccc(N=Nc2c(O)ccc3ccccc23)cc1` belongs -2.8% (inactive); to `CCCc1[nH]c(=O)c(C#N)c2c1COC(C)(C)C2`, -5.3% (inactive).
As for `CCCCOc1ccc(-c2cc(C(F)(F)F)c(C#N)c(SCC(=O)O)n2)cc1`, the inhibition was 60.7% (active).
The same measure, in the same setting: to `CCc1nc(NCCN2CCOCC2)c(C#N)c2c1CCCC2` belongs 9.8% (inactive); to `COc1cc(C2CC(=O)N3CN(Cc4ccco4)CSC3=C2C#N)ccc1OCc1ccccc1` (centres undefined), 84.8% (active).
The same measure, in the same setting: to `CC1CCN(CC(=O)Nc2cccc(Cl)c2)CC1` belongs -2.2% (inactive); to `Cc1ccc(-c2c(C(=O)Nc3ccccc3C)c(C)[nH]c(=S)c2C#N)o1`, 33.2% (inactive).
On the same count and under the same terms, to `CCOc1cc(C2CC(=O)NC(SCC)=C2C#N)ccc1O` (centres undefined) belongs 5.2% (inactive); to `COc1ccc(CCNC(=O)CCN2C(=O)[C@@H]3Cc4ccccc4CN3C2=O)cc1`, -3.7% (inactive); to `CC(=O)C1(C)OC(N)=C(C#N)C(c2ccccc2)C1(C#N)C#N` (centres undefined), 48% (inactive).
For the compound `O=C(NNc1nc(-c2ccccc2)cs1)c1ccc(F)cc1`, the inhibition is 60% (inactive). The inhibition under setting [1] was -6.1%.
Turning to `CCOC(=O)c1ccc2c(c1)C1C=CCC1C(C(=O)O)N2` (centres undefined), the inhibition was 31% (inactive).
The same measure, in the same setting: in the case of `CCc1nnc(NS(=O)(=O)c2ccc(NCc3cc(Br)ccc3O)cc2)s1` it was -6.2% (inactive).
With `COc1cccc(N=c2oc3ccccc3cc2-c2nc3ccccc3[nH]2)c1`, the inhibition was 17.1% (inactive).
Still for that read-out and setting: in the case of `O=C(O)Cn1c(O)c(C=Nc2ccccc2)sc1=S` it was -17.7% (inactive) and -1.2% (inactive); in that of `c1ccc2c(c1)CCN(CCCNc1nc3ccccc3n3cnnc13)C2`, 50.8% (active).
Same read-out and setting: to `Cc1c(Cl)sn(-c2ccc(Cl)cc2)c1=O` belongs 79.2% (active); to `O=C(/C=C/c1cccs1)Nc1nc(-c2ccccc2)cs1`, 10% (inactive).
The same measure, in the same setting: to `C=CCNC(=O)/C(C#N)=C/c1cn(-c2ccccc2)nc1-c1ccc(OC)c([N+](=O)[O-])c1` belongs 25.3% (inactive).
As for `COc1ccc(-c2nnc(SCC(=O)NCCc3ccccc3)o2)cc1`, the inhibition was 2.1% (inactive).
On the same count and under the same terms, in the case of `Cc1cccc(C)c1NCc1n[nH]c(=S)n1-c1ccccc1` it was -8.3% (inactive).
The same measure, in the same setting: in the case of `CCC(C)NC(=S)N(CCc1ccccc1)Cc1cc2cc(OC)c(OC)cc2[nH]c1=O` (centres undefined) it was 7.1% (inactive); in that of `Cc1nn(C)c(Cl)c1CN1CCC(CO)(CC2CCCCO2)CC1` (centres undefined), 6.5% (inactive).
With `CCCCc1nc2sc3c(=O)n(N)cnc3c2c2c1CCCC2`, the inhibition was 8.9% (inactive).
Turning to `COc1cc(C2Nc3cccc4cccc(c34)N2)ccc1OC(C)=O`, the inhibition was 74.4% (inactive). Moreover, the inhibition under setting [1] amounted to -13.1%.
On the same counts, the results for `NC(=S)n1[nH]c(-c2ccc([N+](=O)[O-])cc2)c(N=Nc2cccc(Cl)c2)c1=O` are 64.1% (inactive) and 12.7%.
With `COc1cc(C2CC(=O)N3CN(c4ccccc4C)CSC3=C2C#N)cc(OC)c1OC` (centres undefined), the inhibition was 90.6% (inactive). Further, the inhibition under setting [1] amounted to 32.6%.
Take `CC1(C)CC(NC(=O)c2ccccc2C(=O)NC2CC(C)(C)NC(C)(C)C2)CC(C)(C)N1`: the inhibition was 32.5% (inactive).
On the same count and under the same terms, in the case of `O=C(O/N=C(\c1ccccc1)c1ccncc1)c1ccccc1F` it was -7.6% (inactive).
Same read-out and setting: in the case of `CCOC(=O)C1CCCN(C(=O)c2ccc3nc(-c4ccc(OC)c(OC)c4)c(-c4ccc(OC)c(OC)c4)nc3c2)C1` (centres undefined) it was 10.2% (inactive).
For `CNC(=S)N(CCc1cccc(C)c1)Cc1cc2cc(OC)c(OC)cc2[nH]c1=O`, the inhibition was 46.2% (inactive).
With `Fc1cccc2sc(Nc3nnc(-c4ccccc4)o3)nc12`, the inhibition is 38.5% (inactive).
Still for that read-out and setting: in the case of `COc1ccc(S(=O)(=O)N2c3cc(C)ccc3OCC2C(C)(C)C)cc1` (centres undefined) it was -0.4% (inactive); in that of `Cc1ccc(NS(=O)(=O)c2ccc(OCC(=O)N3CCOCC3)cc2)cc1`, -10.3% (inactive).
For the compound `COc1ccc(NC(=O)c2c3c(nc4ccccc24)CCC3)cc1S(=O)(=O)N1CCOCC1`, the inhibition was 59.4% (inactive). Besides, under setting [1], the inhibition amounted to 41.1%.
On the same counts, the results for `Cc1ncc(CO)c(/C=N/NC(=S)Nc2ccc(Cl)c(Cl)c2)c1O` are 50.4% (inactive) and 30.4%.
With `Cc1cc(NC(=O)OC2CCCCC2)ccc1[N+](=O)[O-]`, the inhibition is -7.7% (inactive).
The same measure, in the same setting: in the case of `CCOC(=O)c1c(NC(=O)CN2CCN(C(=O)c3ccco3)CC2)sc(C(N)=O)c1C` it was 0% (inactive).
For the compound `O=C(Nc1cccc(S(=O)(=O)N2CCOCC2)c1)c1c2c(nc3ccccc13)CCC2`, the inhibition is 56% (active).
Take `COc1ccc(C(=O)N2CCCC(CO)(Cc3ccccc3C)C2)o1` (centres undefined): the inhibition is 2.1% (inactive).
For the compound `COc1ccc(-c2cc(-c3ccco3)[nH]c(=O)c2C#N)cc1OC`, the inhibition was 0.3% (inactive).
Still for that read-out and setting: in the case of `O=C(O)CC/C(=C\c1ccc(Cl)c([N+](=O)[O-])c1)c1nc2ccccc2s1` it was 6.1% (inactive); in that of `Cc1ccc(N(C(=O)c2ccco2)C(C(=O)NC2CCCC2)c2cccnc2)cc1` (centres undefined), -0.3% (inactive).
Consider `Nc1ccc2nc(-c3cc(Cl)c(N)c(Cl)c3)[nH]c2c1`, for which the inhibition is 39.9% (inactive).
As to `N=C1S/C(=C\c2ccco2)C(=O)N1c1nccs1`, the inhibition is 50% (active).
With `CCOc1ccccc1N1CSC2=C(C#N)C(c3c(OC)ccc4ccccc34)CC(=O)N2C1` (centres undefined), the inhibition was 72.9% (inactive). Moreover, the inhibition under setting [1] was 9.7%.
For `Oc1c(Br)cc(C=Nc2ccc3nc(-c4ccccc4)[nH]c3c2)c(O)c1Br`, the inhibition is 83.1% (active).
As to `Cc1cc(OCC(O)CN2CCCC2)ccc1C(C)C` (centres undefined), the inhibition was -5.6% (inactive).
Still for that read-out and setting: in the case of `O=c1cc2oc3cc(O)c(O)cc3c(-c3ccccc3O)c-2cc1O` it was 68.3% (active); in that of `Cc1cc(C(=O)COc2cccnc2[N+](=O)[O-])c(C)n1Cc1ccco1`, 78.9% (active).
On to `Cc1nonc1C1CCCN1Cc1cn[nH]c1-c1ccc2c(c1)OCO2` (centres undefined), for which the inhibition is 6.8% (inactive).
On the same count and under the same terms, to `CCC(=O)Nc1ccc(C(=O)CSc2nc3ccccc3[nH]2)cc1` belongs 54.5% (active).
Regarding `CN(C)C=Nc1c(Br)cc(Br)c2nonc12`, the inhibition is 19.7% (inactive).
On to `NC(=S)n1[nH]c(-c2ccc([N+](=O)[O-])cc2)c(N=Nc2ccccc2[N+](=O)[O-])c1=O`, for which the inhibition is 69.4% (inactive). The inhibition under setting [1] stood at 20.6%.
`Cc1cc(C)c2c(=O)n(CC(=O)Nc3ccc(Cl)cc3)sc2n1`: the inhibition is 23.2% (inactive).
With `O=C(O)c1ccc(-n2c(=O)c3ccccc3c3ccccc3c2=O)cc1`, the inhibition was -2.9% (inactive).
`COc1ccc(-n2c(C)c(C(=O)O)c3cc(OC)c4ccccc4c32)cc1`: the inhibition is 13.1% (inactive).
The same measure, in the same setting: in the case of `CCOc1ccccc1C(=O)NC(C(=O)Nc1cccnc1)C(C)C` (centres undefined) it was 3.3% (inactive).
On the same count and under the same terms, to `CCOC(=O)c1nc2sc3c(c2c(=O)[nH]1)CCCC3` belongs 29.6% (inactive) and 12.3% (inactive).
The same measure, in the same setting: in the case of `Cc1ccc(Nc2c(-c3ccccn3)nc3cc(C)ccn23)cc1` it was 50.4% (active); in that of `COCCCN=C1NN=C(c2cc(C)n(Cc3ccco3)c2C)CS1`, 24.8% (inactive).
